Bioassay records from PubChem.
Hits are enriched below; roughly 1.6% of the tested compounds scored in any of these assays.
KCNQ2 inh: rat KCNQ2 potassium channel inhibitors, primary screen, cell-based, CHO-K1, FluxOR thallium flux, B-score | Potassium voltage-gated channel subfamily KQT member 2 (Rattus norvegicus), O88943 | 20 min; stronger effect = lower value | B-score at 10 µM | 1.1% of 310,000 active | AID 2156, 2009;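 active = fluorescence ratio B-score at most minus 3 library SDs, with starting brightness B-score within 2 library SDs, cut at about -5.5 in these data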
Target sequence (O88943 whole entry, looked up): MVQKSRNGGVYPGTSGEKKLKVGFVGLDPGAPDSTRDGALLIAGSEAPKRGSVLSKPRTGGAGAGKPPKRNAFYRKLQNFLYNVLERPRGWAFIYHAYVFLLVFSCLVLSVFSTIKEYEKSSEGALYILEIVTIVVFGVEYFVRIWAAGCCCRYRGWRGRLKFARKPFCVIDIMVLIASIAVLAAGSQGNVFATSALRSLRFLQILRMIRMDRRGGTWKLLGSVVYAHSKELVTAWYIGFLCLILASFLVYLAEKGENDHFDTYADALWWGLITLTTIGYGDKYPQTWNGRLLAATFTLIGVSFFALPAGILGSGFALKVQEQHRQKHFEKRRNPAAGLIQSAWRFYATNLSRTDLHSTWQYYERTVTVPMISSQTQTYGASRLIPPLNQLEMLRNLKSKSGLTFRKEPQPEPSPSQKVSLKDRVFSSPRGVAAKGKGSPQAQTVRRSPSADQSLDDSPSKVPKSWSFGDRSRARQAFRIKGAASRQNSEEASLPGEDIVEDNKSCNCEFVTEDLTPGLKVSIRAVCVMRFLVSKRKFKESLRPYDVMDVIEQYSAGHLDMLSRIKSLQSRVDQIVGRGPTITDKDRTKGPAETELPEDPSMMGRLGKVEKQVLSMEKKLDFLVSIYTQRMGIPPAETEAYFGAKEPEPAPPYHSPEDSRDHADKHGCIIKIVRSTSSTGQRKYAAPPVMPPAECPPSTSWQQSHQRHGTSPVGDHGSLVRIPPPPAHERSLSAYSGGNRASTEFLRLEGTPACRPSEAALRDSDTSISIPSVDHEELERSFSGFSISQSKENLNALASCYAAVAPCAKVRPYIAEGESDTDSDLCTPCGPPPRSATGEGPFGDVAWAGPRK
KCNQ2 pot: potentiators of rat KCNQ2 potassium channel. CHO-K1 KCNQ2, FluxOR thallium flux fluorescence; stronger effect = higher value. 0.54% of 310,000 active. AID 2239, 2010. Potassium voltage-gated channel subfamily KQT member 2 (Rattus norvegicus), O88943. B-score at 10 µM;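 active = fluorescence ratio B-score at least 3 SD of library B-scores, with initial fluorescence B-score within 3 of them, cut at about 5.3 in these data; same plate scores as AID 2156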;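 also: B-score of peak minus minimum over baseline fluorescence ratio after K+ and Tl+ stimulus; positive B-score means potentiation of KCNQ2 with more thallium influx and brighter signal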
* = called active by the depositor; i = inactive; . = not tested or not shown.

SMILES	KCNQ2 inh	KCNQ2 pot
COc1ccc(Cl)cc1NC(=O)CC1CCCC1	i	.
COc1ccc(N2CCN(C(=O)c3ccc(NC(=O)C4=CSCCO4)cc3)CC2)cc1	i	.
CC1(C)CC(C(CCN(Cc2ccccc2)C(=O)c2ccco2)c2ccc(F)cc2)CCO1 (configuration not stated)	i	.
O=C(NC(=S)NCCO)c1sc2ccccc2c1Cl	i	.
COc1cccc(CC(=O)Nc2ccc3nc(C)sc3c2)c1	i	.
Cc1ccc(C(=O)Nc2ccccc2-c2ccccc2)cc1[N+](=O)[O-]	i	.
COc1cc2c(cc1OC)C(C)N(S(=O)(=O)c1ccc(Cl)nc1)CC2 (configuration not stated)	i	.
CC(C)OC(=O)C1Cc2ccccc2CN1S(=O)(=O)c1cccs1 (configuration not stated)	i	.
CCOP(=O)(OCC)c1nc(-c2cccc([N+](=O)[O-])c2)oc1N1CCCCC1	i	.
CN1CCN(C2=C(Cl)C(=O)C(c3cnc(N4CCCCC4)s3)=C(Cl)C2=O)CC1	-9*	-9
O=C(CCS(=O)(=O)c1ccccc1)N(CCCN1CCOCC1)c1nc2ccc(F)cc2s1	i	.
CC(=O)N(CCC(Cc1ccccc1)c1ccc2c(c1)OCO2)Cc1ccc(Cl)cc1 (configuration not stated)	-10*	-10
N#CCCN/N=C(/Cc1nc2ccccc2[nH]1)c1ccc(Cl)cc1	-10*	-10
COC(=O)C/C(C)=N/Nc1ccc(S(=O)(=O)N2CCCC2)cc1[N+](=O)[O-]	i	.
CC(C)C(NC(=O)c1ccccc1)C(=O)N/N=C\c1ccco1 (configuration not stated)	i	.
COc1ccc(Cl)cc1NC(=O)NN1CCN(C)CC1	i	0.88
CCOC(=O)c1cccc(NC(=O)CSc2nnc(COc3ccccc3)n2CC)c1	i	.
CC1CCc2c(sc(NC(=O)c3ccccc3C(=O)O)c2C#N)C1 (configuration not stated)	i	3.9
O=C(NCC(=O)N(c1ccccc1)C(C(=O)NC1CCCCC1)c1cccnc1)c1ccco1 (configuration not stated)	i	.
COc1cc(C(=O)OCC(=O)NC2CCCCCC2)ccc1OCC(C)C	i	.
CCOC(=O)c1cc2c(c(CSc3nc4ccccc4c(=O)n3Cc3ccco3)c1)OCOC2	-5.6*	-5.6
CCOC(=O)c1sc(NN=C(C(=O)OC)C(=O)OC)c(C(=O)OCC)c1C	i	5.7*
CCN(CC)C(=O)COc1c(-c2ccco2)oc2ccccc2c1=O	i	0.61
CCC(C)(C)NC(=O)C(c1ccc(C)o1)N(Cc1ccc2c(c1)OCO2)C(=O)c1snc(C(N)=O)c1N (configuration not stated)	i	.
COc1ccccc1N1C(=O)c2cccc3cccc(c23)C1=O	i	0.05
SMILES	KCNQ2 inh	KCNQ2 pot
COc1ccc(-c2cnc(SCC(=O)Nc3nc(C(C)(C)C)cs3)n2Cc2ccco2)cc1	-8.3*	-8.3
CCc1cc(=O)oc2cc(C)cc(OC(C)C(=O)NCc3ccccn3)c12 (configuration not stated)	i	0.11
Cc1cccc(-n2nc3c(c2NC(=O)CCCl)CSC3)c1	i	.
O=C1CC(N2CCN(Cc3ccccc3)CC2)C(=O)N1CCc1ccccc1 (configuration not stated)	i	0.92
CC(C)C1=NN(C(=O)c2cccnc2)C(O)(C(F)(F)F)C1 (configuration not stated)	i	0.87
Cc1c(Cl)ccc2c(C(=O)NC(C)c3ccncc3)cc(-c3ccncc3)nc12 (configuration not stated)	i	.
NNC(=S)NC1CCCCCCCCCCC1	-6.9*	-6.9
CCN(CC)CCNc1ncnc2c1sc1nc(N3CCCC3)c3c(c12)CC(C)(C)OC3	i	5.8*
Cc1ccc(NC(=O)CSCC(=O)Nc2cc(Cl)ccc2N2CCOCC2)cc1	i	3.2
Clc1cccc(-c2nc(NCCCN3CCOCC3)c3ccccc3n2)c1	i	.
Cn1c(NCc2c[nH]c3ccccc23)nc2ccccc21	i	.
O=C(Nc1cccc(-n2cccn2)c1)C1CCCN(Cc2cc3ccccc3[nH]2)C1 (configuration not stated)	-8.2*	-8.2
CC(C)CC(=O)Nc1ccc(Nc2ccccc2)cc1	i	1.6
Cc1ccc(CC2SC(N=C(N)N)=NC2=O)cc1 (configuration not stated)	i	.
O=C(NCC(c1cccs1)N1CCOCC1)c1ccccc1NS(=O)(=O)c1ccc(Cl)c([N+](=O)[O-])c1 (configuration not stated)	-6.2*	-6.2
O=C(CN(Cc1ccccc1)S(=O)(=O)c1ccc(Br)cc1)NCc1ccco1	-6.6*	-6.6
Cc1cc(C)n(-c2nc3sc4c(c3c(=O)[nH]2)CCCC4)n1	i	18*
N#CC(C(=O)NC1CCCCC1)c1nc2ccccc2nc1N1CCN(c2ccc(F)cc2)CC1 (configuration not stated)	-5.8*	-5.8
COCCNC(=O)C(=O)NCCN1CCNCC1	i	0.47
CCN(CC(=O)Nc1ccc(OC)cc1)C(=O)CN1C(=O)NC(C)(c2ccc3ccccc3c2)C1=O (configuration not stated)	i	.
CC1CCCC(C)N1C(=O)CSCc1ccc(Cl)cc1 (configuration not stated)	-6.3*	-6.3
CCCc1c(-c2ccc(O)cc2)nn(-c2ccc(O)cc2)c1-c1ccc(O)cc1	-6.6*	-6.6
COC(=O)C1=C(C)N(CCc2ccccc2)C(=O)/C1=C\c1ccco1	-5.9*	-5.9
C=C[C@]1(C)C=C2CCC3[C@](C)(CCC[C@@]3(C)C(=O)O)C2CC1 (some centres not stated)	i	.
CCCc1nc2ccccc2c(=O)n1CC(=O)c1ccc(F)cc1	i	0.73
SMILES	KCNQ2 inh	KCNQ2 pot
CNC(=O)/C(=C\c1cccc(Oc2ccccc2)c1)NC(=O)c1ccccc1	i	.
Nc1nc2c(F)c(F)c(F)cc2s1	i	1.3
COc1cccc(/C=N/NC(=O)c2c(-c3ccccc3)noc2C)c1O	i	.
CSc1nc(Cc2ccccc2)nc2ccccc12	i	.
CC(C)(C)c1ccc(C(=O)NC(=S)Nc2nc3c(s2)CCCC3)cc1	i	8.5*
Oc1c(Br)cc(Br)cc1C=Nc1ccc2c(c1)OCCO2	i	2.9
Oc1cc2c(cc1CN1CCN(c3cccc(C(F)(F)F)c3)CC1)CCC2	-7.3*	-7.3
O=C(COC(=O)Cc1n[nH]c(=O)c2ccccc12)Nc1ccc(Cl)cc1F	i	.
O=C(NCc1ccco1)c1ccc(Cn2c(=O)c3ccccc3n(Cc3cccc(F)c3)c2=O)cc1	i	.
Cc1cc(C)n(-c2nc3ccccc3c(=O)n2OCC(=O)Nc2c(C)cccc2C)n1	-6*	-6
Cc1nc(NC(=O)C2CC2)sc1C(=O)Nc1ccccc1Cl	i	.
CN(Cc1ccccc1)C(=O)c1[nH]cnc1C(=O)NCC(=O)OCc1ccccc1	i	.
FC(F)(F)c1ccccc1-n1c(CN2CCCCC2)n[nH]c1=S	i	0.67
S=C1NC[C@H](c2ccccc2)N1CCCCC1CCCCC1	i	0.4
